# From PubChem BioAssay (NCATS)
# A number with no mark means an inactive call. Calls come from the whole dose curve; as a rule, active = well fitted inhibition curve with a large enough effect; inconclusive = small, poorly fitted or top-dose-only effect; inactive = flat fitted curve, though single readings scatter.
# System: Nanoluciferase (engineered Oplophorus gracilirostris luciferase)
# Experiment: Primary Nanoluciferase (NLuc) qHTS assay for identification of artifact compounds. (AID 1845222);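 note: NLuc secreted into diluted conditioned medium of S16 cells; 0% = DMSO and -100% = no enzyme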
# Settings: NLuc-conditioned medium, Nano-Glo luminescence, 5 min; series mostly up to 54.1 µM; activity, negative = inhibition: at the top concentration
# Outline: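 qHTS format, against NLuc in S16 cell-conditioned medium. Nano-Glo substrate 1:100 was added after 15 min at room temperature. Luminescence was taken after a further 5 min.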
row,SMILES,"activity, negative = inhibition"
1,CNc1nc(Nc2ccc(C(=O)N3CCOCC3)cc2OC)nc2[nH]cc(Cl)c12,-9%
2,COc1ccccc1-c1ccc(-c2cn(C(=O)N3CCCCC3Cc3ccccc3)nn2)cc1 (stereo not given),0%
3,C=C1C(=O)O[C@@H]2C3C(=C(C)[C@@H](O)[C@@H](OC(=O)/C(=C/C)COC(C)=O)[C@@H]12)C(=O)[C@H]1O[C@@]31C (stereo not given in full),2.08% [at 25.7 µM]
4,COc1ccccc1C(=O)Nc1cc2c(cc1N1CCCC1)n(C)c(=O)n2C,1.08%
5,Cc1cc(C(=O)Nc2cc(Nc3ccc4c(/C=C/c5ccccn5)n[nH]c4c3)ccc2F)n(C)n1,-0.91%
6,N#Cc1ccc(COc2ccc(-c3cccc4nc(NC(=O)C5CC5)nn34)cc2)cn1,-2.04%
7,COc1cc(CN(CCN)C(=O)c2cccs2)ccc1OCc1ccccc1,-6.05%
8,C=C1C(=O)O[C@@H]2C(OC(=O)/C(C)=C\C)/C(C)=C\C(=O)/C=C(\C)C[C@H](O)[C@@H]12 (stereo not given in full),-0.578%
9,CCOC(=O)c1csc(Nc2ccc(Cl)cc2)n1,-4.73%
10,CNc1nc(NCc2ccc(NS(C)(=O)=O)cc2Cl)cc(-c2ccccn2)n1,4.02%
11,CC(=O)O[C@H]1CC2C(COC(=O)CC(C)C)=CO[C@@H](OC(=O)CC(C)C)C2[C@]12CO2 (stereo not given in full),-2.24% [at 25.7 µM]
12,CCCN(CCc1ccsc1)C1CCc2c(O)cccc2C1 (stereo not given),4.39%
13,O=C(Nc1ccc(Cl)cc1)Nc1cccc(-c2cccc(N3CCCC3)n2)c1,0%
14,O=C(O)C1=CO[C@@H](O[C@@H]2O[C@H](CO)[C@@H](O)[C@H](O)[C@H]2O)[C@@H]2C(CO)=CC[C@H]12,0%
15,C/C=C(\C)C(=O)O[C@H]1C=C(CO)C(=O)[C@H](OC(C)=O)[C@H]1C(C)C,-1.27%
16,Cc1ccc(O)cc1Nc1ccnc(Nc2cccc(C(N)=O)c2)n1,1.12%
17,COC1CCN(c2cccc(-c3cc(NC(C)=O)nc(-n4nc(C)cc4C)n3)n2)CC1,2.14%
18,CC[C@H](C(=O)Nc1ccccc1N1CCCC1)c1ccccc1,-18.8%

row,SMILES,"activity, negative = inhibition"
1,Nc1nc2c(cnn2CCCc2ccc(O)cc2)c2nc(-c3ccco3)nn12,-1.39%
2,O=C(Nc1ccc(-c2ccc(Cl)c(Cl)c2)cc1)C1=C(O)c2ccccc2S(=O)(=O)N1,-18.5%
3,CC(C)c1ccc(-c2cc(=O)c3ccccc3o2)cc1,-13.5%
4,Nc1nc2c(nc(Br)n2[C@@H]2O[C@@H]3COP(=O)(O)O[C@H]3[C@H]2O)c(=O)[nH]1,-3.93%
5,CC(=O)O[C@@H]1[C@@H](O)[C@H](O[C@@H]2[C@@H](O)[C@@H](O)[C@H](O[C@H]3[C@H](O[C@H]4[C@H](O[C@H]5CC[C@@]6(C)C(CC[C@]7(C)C6CC=C6[C@@H]8CC(C)(C)CC[C@]8(C(=O)O)CC[C@]67C)[C@]5(C)CO)O[C@H](CO)[C@@H](O)[C@@H]4O)OC[C@@H](O)[C@@H]3O)O[C@H]2C)OC[C@H]1O (stereo not given in full),1.48% [at 11.6 µM]
6,CC(C)Nc1nc(Nc2ccccc2)nc(-c2ccccc2)n1,-17.4%
7,O=C(Nc1ccc2[nH]nc(-c3ccncc3)c2c1)[C@@H]1CCN(CC(=O)N2CCN(c3ccc(-c4ncccn4)cc3)CC2)C1,0.927%
8,O=C(O)c1cccc(-c2ccc(-c3cn(C(=O)N4CCCCC4Cc4ccccc4)nn3)cc2)c1 (stereo not given),-2.6%
9,CN(C)Cc1ccc(-c2cnn3c(-c4cccc(NC(=O)c5cccc(C(F)(F)F)c5)c4)ccnc23)cc1,-5.7%
10,O=C(Nc1nnc(-c2ccc3c(c2)OCCO3)o1)C1CCCCC1,-0.617%
11,O=C(NCCN1CCC(n2c(=O)[nH]c3ccccc32)CC1)c1ccc2ccccc2c1,2.71%
12,COc1ccccc1C(=O)Nc1cccc(NC(=O)c2cccc(C)c2)c1,-4.18%
13,COc1cc2c(cc1O)C1(Cc3ccc4c(c3C1O)OCO4)[N+](C)([O-])CC2 (stereo not given),-7.8%
14,COc1ccc2nc(-c3cc(OC)c(OC)c(OC)c3)cc(C(=O)NCC(=O)Nc3ccc(C(C)=O)cc3)c2c1,-9.36%
15,c1ccc(-c2cnn3cc(-c4ccc(OCCN5CCOCC5)cc4)cnc23)cc1,-0.0684%
16,CN1CCN(C2=Nc3ccccc3Nc3ccc(Cl)cc32)CC1,-7.46%
17,NCC1CCN(c2nccc(-c3ccc4ccccc4c3)n2)CC1,2.91%
